Rows were chosen to be rich in hits. Some 0.34% of all compounds tested hit in one or more screens of this group.
Vif-APOBEC3G blk: qHTS for Inhibitors of Vif-A3G Interactions: qHTS; HeLa A3G-eYFP + Vif (tagged APOBEC3G with the HIV-1 protein that degrades it), YFP fluorescence, overnight; DNA dC->dU-editing enzyme APOBEC-3G (Homo sapiens), Q9HC16; actives 0.076% (n = 410,000); Potency, µM (doses to about 46.1 µM), most hits filed as inhibitors; also: nearly all actives have a fitted effect of over 60% in size
Target sequence (Q9HC16 whole entry, looked up): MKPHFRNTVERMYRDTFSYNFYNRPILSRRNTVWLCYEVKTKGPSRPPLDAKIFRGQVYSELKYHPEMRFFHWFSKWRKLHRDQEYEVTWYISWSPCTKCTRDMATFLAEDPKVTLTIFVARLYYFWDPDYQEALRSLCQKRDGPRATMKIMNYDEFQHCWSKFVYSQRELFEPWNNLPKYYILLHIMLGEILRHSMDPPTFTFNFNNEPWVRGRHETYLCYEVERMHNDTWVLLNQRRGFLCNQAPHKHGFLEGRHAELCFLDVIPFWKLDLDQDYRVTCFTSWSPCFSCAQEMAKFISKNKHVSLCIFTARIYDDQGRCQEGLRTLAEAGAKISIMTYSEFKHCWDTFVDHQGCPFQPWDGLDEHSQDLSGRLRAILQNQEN
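HeLa cells stably expressing Vif and C-terminally eYFP-tagged A3G, seeded overnight at 37 deg C, then exposed to compound by pintool overnight at 37 deg C. Rise in yellow fluorescence (Ex 488/Em 500-530, Acumen) marks blocked Vif-driven A3G degradation.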
Vif-A3F inh: qHTS for Inhibitors of Vif-A3F Interactions: qHTS; Potency, µM (titrated, usually from 46.1 µM); actives 0.2% (n = 390,000); HeLa A3F-eYFP + Vif (tagged APOBEC3F with the HIV-1 protein that degrades it), YFP fluorescence increase; AID 602313, 2012; also: nearly all actives have a fitted effect of over 65% in size
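Fluorescence increase (Ex 488/Em 500-530) after overnight compound treatment at 37 deg C flags inhibition of Vif-driven A3F-eYFP loss in stable HeLa A3F-eYFP/Vif cells seeded overnight beforehand.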
Epigenetic reg: Quantitative High-Throughput Screen for Regulators of Epigenetic Control. murine LDR cells, GFP reporter derepression, 30 h. Potency, µM (top dose mostly 53.9 µM), actives largely listed as activators. actives 0.2% (n = 280,000). AID 1865, 2009; also: nearly all actives have a fitted effect of over 60% in size
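Derepression of a silenced CMV-GFP reporter in murine LDR cells is scored by enumerating GFP-positive cells with a laser-scanning microplate cytometer after 30 hours of treatment at 37 C.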
Hits are given with their value; – = inactive; ? = inconclusive; · = not tested or not shown; ! = a repeat was not active. Calls follow the shape of the dose curve; as a rule, active = well fitted curve in the direction sought with a large enough effect; inconclusive = small, poorly fitted or top-dose-only effect, or another doubt; inactive = no such curve, though single readings can be large; an effect the other way counts as inactive or inconclusive.

SMILES	Vif-APOBEC3G blk	Vif-A3F inh	Epigenetic reg
CCc1nn2c(-c3ccccc3OC)ccnc2c1-c1ccccc1	–	–	–
CCc1ccc(NC(=O)CSc2nc3c(sc4ccccc43)c(=O)n2CCCOC(C)C)cc1	–	–	–
COc1ccc2cc(/C=C3\SC(=S)NC3=O)c(N3CCOCC3)nc2c1	–	–	–
CCCC[n+]1ccn(-c2nc3ccccc3nc2[N-]S(=O)(=O)c2ccccc2)c1	–	–	–
O=C(Nc1ccccc1-c1nc2ccccc2[nH]1)c1ccc(S(=O)(=O)N2CCCCC2)cc1	–	–	–
O=c1[nH]c(/C=C/c2ccccc2F)nc2ccccc12	?	–	·
O=C1/C(=C/c2c[nH]c3ccccc23)CCC/C1=C\c1c[nH]c2ccccc12	?	22.4µM	?
COc1cc(/C=C(/C#N)c2nc3ccccc3[nH]2)ccc1OCC(=O)Nc1ccccc1C(C)C	–	10µM	–
Cc1ccc(NC(=O)/C(C#N)=C/c2ccc(C)s2)c(C)c1	11.2µM	?	3.16µM
Cc1ccc(NC(=O)Cn2c(O)c(N=NC(=O)c3ccncc3)c3ccccc32)cc1	–	4µM	–
C(=NN=Cc1c[nH]c2ccccc12)c1c[nH]c2ccccc12	–	–	·
O=C1c2c(O)ccc(O)c2C(=O)c2c(NCCNCCO)ccc(NCCNCCO)c21	–	–	13µM!
CCCC[n+]1ccn(-c2nc3ccccc3nc2[N-]S(=O)(=O)c2cccs2)c1	–	–	10µM
CC(C)(C)n1ncc2c(=O)n(Cc3cccc(Cl)c3Cl)cnc21	–	·	·
COc1cc(/C=C(/C#N)c2nc3ccccc3[nH]2)ccc1OCC(=O)Nc1ccccc1C	–	–	?
C1=Cc2ccccc2/C1=C\c1ccc2c(c1)OCO2	–	·	·
CCCN1CCc2c(sc(NC(=O)c3ccc(S(=O)(=O)N(C)c4ccccc4)cc3)c2C(=O)NC)C1	22.4µM	?	·
CC(=O)SC1CC2=CC(=O)CC[C@@]2(C)C2CC[C@@]3(C)[C@@H](CC[C@@]34CCC(=O)O4)C12 (some centres undefined)	·	·	–
CCC(=O)/C=C1/Sc2ccccc2N1CC	–	–	–
S=C(NCc1ccco1)Nc1ccc(Cl)cn1	–	25µM	·
CCCCCCCCCCCCCCCCCC(=O)NCCc1ccc(O)c(O)c1	·	·	11µM
Cc1cccc(NC(=O)CSc2nc3c(oc4ccccc43)c(=O)n2-c2ccccc2)c1C	–	–	–
C=CCN1C(=O)N/C(=C/c2ccc(N3CCOCC3)o2)C1=O	·	·	–
COc1ccc(/C=C(/C(=O)c2ccc(Cl)cc2Cl)n2cncn2)cc1	–	–	–
CCOC(=O)CSc1nc(-c2ccc(F)cc2)cc(C(F)(F)F)c1C#N	–	–	–
SMILES	Vif-APOBEC3G blk	Vif-A3F inh	Epigenetic reg
c1cc(SC2CCCCC2)cc(-c2nc3cnccn3c2NC2CCCCC2)c1	?	25µM	·
N#C/C(=C\c1ccc(OCc2ccc(Cl)cc2Cl)cc1)c1nc2ccccc2[nH]1	–	?	?
CCOc1ccc(NC(=O)CSc2nc(-c3ccc(F)cc3)cc(C(F)(F)F)c2C#N)cc1	–	–	–
O=C(NN=Cc1c(O)ccc2ccccc12)c1ccc2c(c1)OCO2	?	7.94µM	·
Cc1ccc(-c2c(C3C4C=CCC(C)C4C(=O)N3Cc3ccccc3)ccc3ccccc23)cc1 (centres undefined)	–	·	·
Cn1c2ccccc2c2cnn(CC(=O)Nc3ccccc3F)c(=O)c21	–	–	–
Nc1c(Cl)cc(C=O)cc1Cl	–	·	·
CN(C)c1ccc(/C=C(\C#N)c2nc3ccccc3c(=O)[nH]2)cc1	?	5µM	6.3µM
O=[N+]([O-])c1ccc2c(c1)C=C/C2=C\c1ccc(C=S)cc1	–	·	·
Cc1nc(NCc2ccco2)[nH]c(=O)c1CCC(C)C	–	–	–
N#CC(C#N)=C1C=C2C=C(N3CCCCCC3)CCC2CC1 (centres undefined)	–	?	?
O=c1c(O)c(-c2cccs2)oc2ccc(Cl)cc12	?	?	–
CCCSc1ncc(Cl)c(C(=O)Nc2sc3c(c2C(=O)NCC)CCCC3)n1	–	·	4.5µM
Cc1ccc2[nH]c(C)c(/C=C/c3cc[n+](C)cc3)c2c1	1.3µM	–	·
Cc1ccc(C(=O)NCCCNc2ccc(C(F)(F)F)cc2[N+](=O)[O-])cc1	–	?	–
Cc1cc(/C=C2\SC(=S)N(C)C2=O)c(C)n1-c1ccccc1O	?	11.2µM	·
CC(C)Oc1ccc(C(=O)Nc2ccc(-c3nc4ccccc4s3)cc2)cc1	–	–	–
CCn1c(=O)c2sccc2n(CC(=O)NCCC2=CCCCC2)c1=O	–	–	·
Cc1ccc(-c2noc(-c3ccccc3NC(=O)C3CC(=O)N(c4cccc(C)c4)C3)n2)cc1 (centres undefined)	–	–	16µM
CCCCN1C(=O)C2Cc3c([nH]c4ccccc34)CN2C1=S (centres undefined)	8.91µM	–	?
Cc1cc(C)c(S(=O)(=O)/N=C2/C=C(Sc3ncn[nH]3)C(=O)c3ccccc32)cc1C	?	7.1µM	–
Cc1cccc(Cn2cnc3c(cnn3C(C)(C)C)c2=O)c1	–	·	·
CCOc1ccccc1C(=O)Nc1cccc2ccc(C)nc12	·	·	–
CCCn1c(C2CCCN2c2nc(-c3cccc(Br)c3)cs2)nc2ccccc21 (centres undefined)	–	10µM	·

Screening data as filed in PubChem BioAssay.
